# Hits are enriched below; roughly 2.2% of the tested compounds scored in any of these assays.
# Mm-Cpn inhibitor = Inhibitors of TCP-1 ring complex (TRiC) of Methanococcus maripaludis (MmCpn): qHTS | purified Mm-Cpn ATPase, ADP Transcreener TR-FRET | AID 504842, 2011 | Potency, µM (doses to about 76.9 µM), without a hit: at the top dose activity, negative = inhibition, hits mostly inhibitors | 330,000 tested, 0.031% active | Chaperonin Mm-Cpn (Methanococcus maripaludis); note: potency is the fitted concentration of half-maximal effect; % is set by controls: 0 for no effect and ±100 for the full control effect; nearly all actives have a fitted effect of over 80% in size
#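 25 nM Mm-CPN + cpd, 10 min 37°C; + 10 uM ATP, 30 min 37°C; buffer 30 mM Tris pH 7.4, 100 mM KCl, 5 mM MgCl2, 1 mM DTT; Transcreener ADP HTRF detection 30 min RT.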
# GLP-1R agonist = qHTS of GLP-1 Receptor Agonists. HEK293 GLP-1R CRE-luciferase, luminescence, 4-6 h; cells express a hypersensitive GLP-1R form. Potency, µM (doses to about 45.6 µM), for inactives: at the highest dose activation, usual class: activators. 380,000 tested, 0.007% active; note: potency is the fitted concentration of half-maximal effect; % of control where 0% means no effect
# Target sequence (P43220 whole entry, looked up): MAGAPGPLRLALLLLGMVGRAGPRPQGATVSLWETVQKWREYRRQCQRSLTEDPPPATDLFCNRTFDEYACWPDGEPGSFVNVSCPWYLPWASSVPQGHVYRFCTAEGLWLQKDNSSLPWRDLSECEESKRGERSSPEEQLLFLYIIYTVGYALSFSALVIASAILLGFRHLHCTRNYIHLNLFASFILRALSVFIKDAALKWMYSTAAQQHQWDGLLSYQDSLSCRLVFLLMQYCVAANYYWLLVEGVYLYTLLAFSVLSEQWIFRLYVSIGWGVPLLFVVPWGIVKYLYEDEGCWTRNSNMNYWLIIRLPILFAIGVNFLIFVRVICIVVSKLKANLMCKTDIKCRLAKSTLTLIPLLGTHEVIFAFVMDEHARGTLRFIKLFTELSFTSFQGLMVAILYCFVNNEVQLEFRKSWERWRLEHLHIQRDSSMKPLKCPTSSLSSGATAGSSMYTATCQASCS
# GLP1R inv ag = qHTS of GLP-1 Receptor Inverse Agonists (Inhibition Mode) | HEK293 GLP-1R CRE-luciferase, luminescence, 24 h; GLP-1R form is constitutively active | 410,000 tested, 1.6% active | AID 624417, 2012 | Potency, µM (doses to about 38.3 µM), inactives show at the highest dose activity change, negative = inhibition, hits mostly inhibitors; note: potency is the fitted concentration of half-maximal effect; % is set by controls: 0 for no effect and ±100 for the full control effect; nearly all actives have a fitted effect of over 55% in size
#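 Assay principle: reduced luminescence from a cAMP-responsive reporter in HEK293 cells co-expressing a constitutively active GLP-1R. Conditions: 24 hr compound incubation, 37 deg C, 5% CO2.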
# CCT modulator = High-Throughput Screening for Modulators of Cytosolic Chaperonin Activity; purified chaperonin ATPase assay, HTRF ADP detection, 30 min; activity change, % (no concentration beside the values), hits read low; 360,000 tested, 0.3% active; in the data active = activity change below about -30%; note: % is set by controls: 0 for no effect and ±100 for the full control effect
#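 TRiC (40 or 20 nM final, by batch activity) in 30 mM Tris pH 7.4, 100 mM KCl, 5 mM MgCl2, 1 mM DTT was treated with compound at 76 uM single dose, then 10 uM ATP, 30 min at 37 °C. ADP was read by HTRF Transcreener.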
# GLP1R cytotox = qHTS of GLP-1 Receptor Inverse Agonists: Cytotox Screen | 410,000 tested, 0.13% active | HEK293 cAMP-luciferase reporter cells, luminescence, 24 h | Potency, µM (doses to about 38.3 µM), for inactives: at the top dose activity change, negative = inhibition, most hits filed as inhibitors;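 note: loss of luciferase light is scored as toxicity; potency is the fitted concentration of half-maximal effect; % is set by controls: 0 for no effect and ±100 for the full control effect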
#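 Here, cytotoxicity is scored as loss of luminescence. The MLSMR collection was tested on cells seeded in medium containing 10% Nu serum, with a 24 hr compound exposure preceded by 12 hours of culture.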
# uPA surface inh = qHTS for Inhibitors of Cell Surface uPA Generation | cell surface uPA generation assay, qHTS | Potency, µM (top dose mostly 38.3 µM), for inactives: at the top dose activity change, negative = inhibition, hits mostly inhibitors | 330,000 tested, 0.31% active | AID 540303, 2011; active = well fitted inhibition curve with a large enough effect; inconclusive = small, poorly fitted or top-dose-only effect; inactive = no such curve, though single readings can be large or run the other way; tested in mouse RAW 264.7 cells; note: potency is the fitted concentration of half-maximal effect; % is set by controls: 0 for no effect and ±100 for the full control effect; nearly all actives have a fitted effect of over 55% in size
# Numbers without * were called inactive; u = inconclusive; x = no result shown; [ ] = another dose, or the depositor's remark. Unless noted, calls come from the whole dose curve; as a rule, active = well fitted curve in the direction sought with a large enough effect; inconclusive = small, poorly fitted or top-dose-only effect, or another doubt; inactive = no such curve, though single readings can be large; an effect the other way counts as inactive or inconclusive.
SMILES,Mm-Cpn inhibitor,GLP-1R agonist,GLP1R inv ag,CCT modulator,GLP1R cytotox,uPA surface inh
CCc1ccccc1Nc1cc(C(=O)NC(C)c2ccccc2)c2ccccc2n1 (centres undefined),x,x,u,x,-15%,x
CC(C)(C)OC(=O)N1CCC[C@H]1c1nnc(SCc2ccccc2Cl)o1,0%,2%,u,-3,-13%,7%
COC(=O)c1cccc(Nc2c3c(nc4ccccc24)CCC3)c1,0%,14%,7.9µM*,1,u,-19%
CO[C@@H]1[C@@H](OC2OC(C)C(OC3CC(C)(O)C(OC(=O)CC(C)C)C(C)O3)C(N(C)C)C2O)[C@@H](CC=O)C[C@@H](C)C(=O)/C=C\C2O[C@H]2C[C@@H](C)OC(=O)C[C@H]1OC(C)=O (some centres undefined),x,4%,x,x,x,x
CCCCNc1nc2c(S(=O)(=O)c3ccc(Br)cc3)nnn2c2ccsc12,x,x,6%,x,0%,x
COc1ccc2[nH]c(C(=O)Nc3ccc(F)cc3Br)cc2c1,u,10%,13%,-50*,6%,1%
COc1cc(CNC2CCCC2)cc(Cl)c1OCc1ccccc1Cl,0%,-21%,8.9µM*,-3,u,x
COc1ccccc1C(=O)N(CCC1CCCN1C)c1nc2ccccc2s1 (centres undefined),0%,-4%,3.5µM*,-3,-17%,-7%
CCCCC[C@@H](C)N1C[C@H](COCc2ccccc2)Oc2cc(N3CCC[C@@H]3CO)ccc2S1(=O)=O,x,0%,11µM*,0,-14%,x
COc1ccc(-c2cc(C)nc(SCC(=O)c3cccc([N+](=O)[O-])c3)n2)cc1,-8%,-9%,-1%,-46*,4%,x
CCOC(=O)c1ccc(Nc2cnc3ccccc3n2)cc1,-3%,14%,14%,-6,15%,17%
COC(=O)[C@@]12C[C@@H](CC(=O)NCC34CC5CC(CC(C5)C3)C4)C(=O)N(Cc3ccco3)C1=CCC(C)(C)C2,x,x,10µM*,x,-8%,x
O=C(CCC(=O)N1CC2CCCN2c2ccccc21)NCc1ccccc1 (centres undefined),x,x,-21%,x,1%,x
COc1ccc(-n2c3c(cc(C(=O)Nc4ccc(C)cc4)c2=O)C(=O)CCC3)cc1,x,1%,11%,1,9%,-7%
COc1cccc(C(=O)Nc2nnc(SCC(=O)Nc3ccc(NC(C)=O)cc3)s2)c1,-10%,-11%,4%,1,-1%,2µM*
COc1ccc(CN2C(=O)c3cccnc3C2Nc2ccc(OC)c(Cl)c2)cc1 (centres undefined),-11%,8%,0%,-71*,-12%,x
CCCc1c(C(=O)OCC)sc(N)c1C#N,-13%,18%,45%,0,2%,-10%
Cc1onc(-c2ccccc2)c1C(=O)OCC(=O)Nc1ccc(OC(F)(F)F)cc1,-7%,-7%,u,-1,-16%,4%
CC(C)NC(=O)C1CCC(Cn2c(=O)c3sccc3n(CC(=O)NCc3ccccc3)c2=O)CC1 (centres undefined),x,x,5%,x,0%,x
O=C(c1ccc(Cl)cc1Cl)N1CCN(c2ccccn2)CC1,1%,-5%,4%,-33*,-8%,-2%
CC[C@]12c3[nH]c4cc(CCC(=O)N(C)C)ccc4c3CCN1C(=O)[C@@H](CC(=O)NCCC1=CCCCC1)C[C@@H]2C(=O)N1CCN(C(=O)c2ccco2)CC1,1%,-1%,0%,0,-6%,-1%
COc1ccc(-c2cc(C)no2)cc1S(=O)(=O)N1CCCC(C)C1 (centres undefined),x,x,-26%,x,-19%,x
CCOC(=O)C(CC)Sc1ncnc2sc3c(c12)CCCC3 (centres undefined),x,u,u,x,2%,x
CCc1nnc(NC(=O)CSc2nnc(-c3ccccc3O)o2)s1,2%,2%,u,-56*,u,-8%
NC(=O)CSc1nnc(-c2cccc(S(=O)(=O)N3CCCCC3)c2)o1,-2%,-3%,15%,-57*,0%,0%
SMILES,Mm-Cpn inhibitor,GLP-1R agonist,GLP1R inv ag,CCT modulator,GLP1R cytotox,uPA surface inh
Cc1ccc(C(=O)Nc2cccc(NC(=O)c3cccs3)c2)c(C)c1,0%,-4%,u,1,16%,13µM*
Cc1cc2ccccc2n1CCNC(=O)COc1ccccc1,-22%,-7%,-13%,-32*,-12%,11%
COc1ccc(/C=N/Nc2ncnc3sc(C)c(C)c23)cc1,-1%,30%,8.9µM*,-4,u,5%
Cc1cccc(N2CCN(C(=O)Cn3nc(Cc4cccnc4)c4ccccc4c3=O)CC2)c1C,x,x,u,x,-11%,x
CC(C)CC(=O)Nc1nnc(SCc2cc(=O)n3ccccc3n2)s1,x,x,-1%,x,6%,x
COc1cc(-c2noc(CCC(=O)Nc3cc(C)ccc3C)n2)cc(OC)c1OC,x,x,4%,x,-7%,x
COc1cc(-c2noc(C)c2C#Cc2ccsc2)cc(OC)c1OC,1%,28%,u,-2,-26%,2µM*
COc1ccc(CNC(=O)CSc2ncc3c(n2)-c2ccc(Cl)cc2N(Cc2ccc(F)cc2)S3(=O)=O)cc1OC,x,x,-3%,x,0%,x
O=C1Nc2ccc(Br)cc2/C1=C/C1CC=CCC1 (centres undefined),0%,-5%,4.5µM*,0,-27%,-10%
Cc1ccc(CNC(=O)c2nn(C)c3c2CSc2ccc(C)cc2-3)cc1,x,x,u,x,0%,x
Cc1cccc(OCC(=O)Nc2ccccc2C(=O)OCc2cc(=O)n3nc(C)sc3n2)c1,x,x,3%,x,-5%,x
O=C(NCCCN1CCOCC1)c1ccc(S(=O)(=O)Nc2cccc(C(F)(F)F)c2)cc1,0%,0%,u,-37*,-7%,4%
CCCn1c(=O)c2sccc2n2c(CCCC(=O)N3CCN(c4ccc(OC)cc4)CC3)nnc12,x,x,-5%,x,0%,x
CCC1CCCCN1C(=O)CSc1nnc2nc(C)cc(C)n12 (centres undefined),-1%,-6%,7%,-40*,7%,-4%
O=c1c2cc(F)ccc2sn1-c1ccc(F)cc1,-8%,-2%,-23%,-2,-20%,-26%
COc1ccc(NC(=O)C(c2ccc(Cl)cc2)C(C)C)cn1 (centres undefined),-4%,0%,7.9µM*,-1,15%,4%
CC(C)(C)c1ccc(C(=O)Nc2cccc(S(=O)(=O)NC3=NCCC3)c2)cc1,0%,-5%,u,0,-12%,4µM*
O=C(NCCCN1CCOCC1)c1ccc2c(=O)n(Cc3ccc(Cl)cc3)c(=S)[nH]c2c1,3%,0%,2µM*,2,16%,u
CCn1nc(C)c2c(-c3ccccc3)cc(=O)n(C(C)C(=O)NCc3ccc(C)cc3)c21 (centres undefined),x,x,u,x,8%,x
CCN1CCN(Cc2ccc(NC(=O)c3ccc(C)c(NC(=O)c4cncc(-c5cccs5)c4)c3)cc2C(F)(F)F)CC1,x,-26%,u,-1,u,1µM*

# Assay outcomes deposited in PubChem by National Center for Advancing Translational Sciences (NCATS).
